Measurements reported in PubChem BioAssay AID686978 (National Center for Advancing Translational Sciences (NCATS), 2013).
Out of some 420,000 compounds screened, about 64,000 (15%) were called active. Not shown: some 27% with an inconclusive outcome. Calls come from the whole dose curve; as a rule, active = well fitted inhibition curve with a large enough effect; inconclusive = small, poorly fitted or top-dose-only effect; inactive = flat fitted curve, though single readings scatter. Not all results are given here.

experiment: qHTS for Inhibitors of human tyrosyl-DNA phosphodiesterase 1 (TDP1): qHTS in cells in absence of CPT; details: DT40 Tdp1-/- hTDP1 cells, no CPT, ATP luminescence, 48 h; activity change, negative = growth inhibition: at 46.2 µM (top of the series); note: nearly all actives have a fitted effect of over 55% in size
In short: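 Seeded 400 DT40-hTDP1 cells/well (vehicle DMSO, no 20 nM CPT); pinned compounds; ≥48 hr at 37 °C; CellTiter-Glo luminescence as viability measure.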
% is set by controls: 0 for no effect and ±100 for the full control effect; potency is the fitted concentration of half-maximal effect.

Row | SMILES | activity change, negative = growth inhibition | Potency
1 | O=Cc1c(Cl)cccc1Cl | -0.244% (inactive) | –
2 | Cc1ccc(C(=O)OC2=CC(=O)CC(C)(C)C2)cc1 | -15.6% (inactive) | –
3 | CCc1noc(C)c1C(=O)N1CCCC(N2CCN(c3ccc(F)cc3)CC2)C1 (stereo unspecified) | -6.06% (inactive) | –
4 | Cc1cnc(C(=O)OCC(=O)NCCCc2ccccc2)cn1 | -4.9% (inactive) | –
5 | Nc1nnc(SCCN2C(=O)c3ccccc3S2(=O)=O)s1 | -19.8% (inactive) | –
6 | Cc1ccc(C)c(NC(=O)Cn2ccn(-c3ccc(F)cc3)c(=O)c2=O)c1 | 18% (inactive) | –
7 | O=C(CSc1nc2ccccc2nc1Cc1ccccc1)N1CCCCC1 | – | 18.4 µM (active)
8 | CCOc1ccc(NC(=O)CCNC(=O)c2ccc(Br)cc2)cc1 | -6.82% (inactive) | –
9 | CN(Cc1ccccn1)Cc1nc(-c2ccc(Cl)cc2)no1 | 5.98% (inactive) | –
10 | CCCS(=O)(=O)NCc1c(C)ncc2c1CCN(C(=O)c1ccc(F)c(F)c1)C2 | 2.82% (inactive) | –
11 | CN1CCN(c2ccc(S(=O)(=O)Nc3ccccc3)cc2[N+](=O)[O-])CC1 | – | 9.2 µM (active)
12 | N#CCCN(C(=O)COC(=O)c1ccc2c(c1)OCCO2)c1ccccc1 | -5.69% (inactive) | –
13 | CN(CC(=O)NCCN1CCOCC1)S(=O)(=O)c1ccc(F)cc1 | 5.76% (inactive) | –
14 | CCN(c1ccccc1)S(=O)(=O)c1ccc(OCC(=O)N2CCCC2)cc1 | -17.5% (inactive) | –
15 | Cc1ccc2cc(C)c(N3CCC(C)CC3)nc2c1 | -35.6% (inactive) | –
16 | Cn1c(C(=O)NCCCN2CCCCC2)cc2sccc21 | -27.6% (inactive) | –
17 | O=C(O)C1OC(C(=O)O)C2C1C(F)(F)C2(F)F (stereo unspecified) | 0.936% (inactive) | –
18 | Nc1ccc(-n2nncc2-c2ccco2)cc1 | -7.69% (inactive) | –
19 | COC(=O)COc1cccc2c(=O)n(CC(=O)NCc3ccccc3)ccc12 | – | 2.06 µM (active)
20 | C=CC[C@@H](Cc1ccc(F)cc1)C(=O)OC[C@H]1CCCN1C(=O)[C@H](CC=C)CC(=O)N(CCO)Cc1ccccc1 | – | 18.4 µM (active)
21 | COc1ccc(CNc2ncnc3ccccc23)cc1 | – | 0.651 µM (active)
22 | CCOC(=O)C(C)n1cnc2scc(-c3ccc(C)c(C)c3)c2c1=O (stereo unspecified) | 2.91% (inactive) | –
23 | CC(=O)c1cccc(-c2cnc3c(NC=O)cc(-c4ccc(N5CCN(C)CC5)cc4)cn23)c1 | – | 16.4 µM (active)
24 | COc1ccc(C2=NOC3(CC(=O)N(c4ccc(C)cc4)C3=O)C2)cc1 (stereo unspecified) | -19.9% (inactive) | –
25 | CCOC(=O)C(NC(=O)CC(C)C)(Nc1sc2c(c1C(N)=O)CCCC2)C(F)(F)F (stereo unspecified) | – | inactive
26 | O=C1CN(C(=O)c2ccccc2F)C(c2ccc(F)cc2)c2cc(F)ccc2N1 (stereo unspecified) | -11.5% (inactive) | –

Row | SMILES | activity change, negative = growth inhibition | Potency
27 | CC(C)CC(=O)N1CCC(O)(CS(=O)(=O)Cc2ccccc2)CC1 | 5.44% (inactive) | –
28 | CCCc1nc(SCC(=O)Nc2ccccc2OC)c2c(=O)n(C)c(=O)n(C)c2n1 | – | 23.1 µM (active)
29 | CC(=O)c1ccc2c(c1)c1ccccc1n2CC(C)C | -9.08% (inactive) | –
30 | Cc1ccc(NC(=O)CN(C)S(=O)(=O)c2cnc[nH]2)cc1C | -7.33% (inactive) | –
31 | Cc1cc(S(=O)(=O)N2CCOCC2)ccc1OCC(=O)Nc1cccc(C(F)(F)F)c1 | -9.35% (inactive) | –
32 | O=C(COC(=O)CSc1nnc(-c2ccc(Cl)cc2)o1)Nc1cc(Cl)cc(Cl)c1 | -9.27% (inactive) | –
33 | O=c1onc(-c2c(F)cccc2F)n1-c1ccccc1Cl | 16.1% (inactive) | –
34 | COc1ccc(C(=O)OCC(=O)c2ccc(C)c(S(=O)(=O)N3CCOCC3)c2)cc1OC | – | 11.6 µM (active)
35 | Cc1ccc(NC(=O)CN(C)C(=O)c2ccc(Cl)c(S(=O)(=O)NCc3ccco3)c2)cc1 | 11.9% (inactive) | –
36 | Cc1cccc(CNS(=O)(=O)c2ccc(-c3cnc(C4CC4)o3)cc2)c1 | – | 16.4 µM (active)
37 | c1ccc2c(NC3C4CC5CC(C4)CC3C5)nc(N3CCOCC3)nc2c1 (stereo unspecified) | – | 20.6 µM (active)
38 | O=C1/C(=C/c2ccc(F)cc2)SC(=S)N1NS(=O)(=O)c1ccccc1 | -19.1% (inactive) | –
39 | CN(C)CCNC(=O)Cc1ccc([N+](=O)[O-])cc1 | 7.09% (inactive) | –
40 | Cc1noc(C)c1C(=O)N(CC(=O)NC1CCCC1)Cc1ccccc1F | -4.62% (inactive) | –
41 | COc1ccc(-c2[nH]ncc2CN(C)Cc2c(C)n[nH]c2C)c(OC)c1 | 2.69% (inactive) | –
42 | COCOc1cccc(CN2CCC(C)(Oc3ccc(SC)cc3)C2)c1 (stereo unspecified) | – | 10.3 µM (active)
43 | O=c1cnc2cnc(Nc3ccccc3)nc2n1Cc1ccc(F)cc1 | -27.5% (inactive) | –
44 | O=C(O)c1ccccc1Cc1ccc(F)c2ccccc12 | 3.98% (inactive) | –
45 | Cc1cc(C)c2c(n1)sc1c(=O)n(-c3ccccc3)c(=O)[nH]c12 | -7.07% (inactive) | –
46 | COc1ccc(OCC(=O)N2CCN(C(=O)c3cccs3)CC2)cc1 | -12.1% (inactive) | –
47 | O=C1/C(=C/c2cccs2)SC(=S)N1C1CCS(=O)(=O)C1 (stereo unspecified) | – | 18.4 µM (active)
48 | O=C(COC(=O)c1ccc(S(=O)(=O)N2CCCCCC2)cc1)Nc1ccccc1C(F)(F)F | 1.22% (inactive) | –
49 | Cc1nc(Nc2ccccc2C)c2cnn(C)c2n1 | -12.1% (inactive) | –
50 | Cc1cc(C(=O)NC2CCCc3c2cnn3-c2cccc(C)c2C)c(C)o1 (stereo unspecified) | – | 8.2 µM (active)
51 | O=C(Nc1cccc(Cl)c1)c1cncn1-c1ccc(F)cc1 | -3.19% (inactive) | –
52 | Cn1c(=O)c2c(nc(Oc3ccc(C#N)cc3)n2Cc2ccc(Cl)cc2Cl)n(C)c1=O | 1.97% (inactive) | –

Row | SMILES | activity change, negative = growth inhibition | Potency
53 | COCCn1cnc2c1c(=O)n(CC(=O)NN)c(=O)n2Cc1ccccc1 | 22% (inactive) | –
54 | COC(=O)c1ccccc1NC(=O)c1ccc(COc2ccccc2Cl)o1 | -23.7% (inactive) | –
55 | CCOC(=O)c1cc2occc2n1CC(=O)N1CCN(C(=O)c2ccco2)CC1 | -21.7% (inactive) | –
56 | C/C(CC(=O)Nc1ccc(C)cc1C)=N\NC(=O)C(C)C | 8.43% (inactive) | –
57 | COc1ccc(/C=C/c2noc(-c3ccccc3OC(C)=O)n2)cc1 | -13.5% (inactive) | –
58 | CS(=O)(=O)N1CCN(c2ccc(C(=O)NC3C4CC5CC(C4)CC3C5)cc2[N+](=O)[O-])CC1 (stereo unspecified) | – | 23.1 µM (active)
59 | O=C(Nc1ccccc1Cl)Nc1cccc2cccnc12 | -2.9% (inactive) | –
60 | CCCCn1c(N)c(N(CC(C)C)C(=O)C2CSC3(C)CCC(=O)N23)c(=O)[nH]c1=O (stereo unspecified) | -12.7% (inactive) | –
61 | CC(C)Nc1nnc(SCC(=O)c2c[nH]c3ccccc23)s1 | -28.5% (inactive) | –
62 | N#Cc1cccc(NC(=O)CCC2CCCC2)c1 | -19.6% (inactive) | –
63 | O=C(Cc1ccc(F)cc1)NC1CCCC1 | -18.7% (inactive) | –
64 | Cc1cc(C(=O)N/N=C/c2ccc(O)c([N+](=O)[O-])c2)c(C)n1-c1ccc(F)cc1 | -14.9% (inactive) | –
65 | CC(C)[C@@H]1NC(=O)[C@H](Cc2ccccc2)NC(=O)[C@@H](CC(=O)O)NC(=O)CNC(=O)[C@H](CCCNC(=N)N)NC1=O | -11.7% (inactive) | –
66 | COc1ccc(Cc2nnc(NC(=O)Cc3cccs3)s2)cc1 | -1.02% (inactive) | –
67 | O=C(NC(Nc1nc2ccc([N+](=O)[O-])cc2s1)(C(F)(F)F)C(F)(F)F)c1ccccc1 | – | 0.461 µM (active)
68 | Cc1cc(NC(=O)Nc2ccccc2)n(-c2ccccc2)n1 | 0.666% (inactive) | –
69 | CC(=O)C1=C(O)C(=O)N(c2ccc(Br)cc2)C1c1ccc([N+](=O)[O-])cc1 (stereo unspecified) | 21.4% (inactive) | –
70 | COc1nc(NC2CCCCC2)nc(N2CCCCCC2)n1 | – | 12.6 µM (active)
71 | CCCNC(=O)COc1coc(CN2CCN(Cc3ccccc3)CC2)cc1=O | 11.7% (inactive) | –
72 | COc1cccc(/C=N/NC(=O)CNC(=O)c2ccc(S(=O)(=O)N3CCOCC3)cc2)c1OC | -23.8% (inactive) | –
73 | COc1cc(/C=N/Nc2nc3ccccc3s2)ccc1O | – | 1.3 µM (active)
74 | C[C@H](CO)N1C[C@H](C)[C@@H](CN(C)C(=O)C2CCCCC2)OCc2cnnn2CCCC1=O | -21.8% (inactive) | –
75 | CNc1ccc(-c2nc(-c3ccco3)no2)cc1[N+](=O)[O-] | -19.6% (inactive) | –
76 | c1ccc2c(c1)CSc1sccc1C2=C1CCNCC1 | – | 16.4 µM (active)
77 | CCOc1nc(-c2ccc(OC)cc2)ccc1-c1noc(-c2cc(OC)c(OC)c(OC)c2)n1 | – | 3.66 µM (active)
78 | Clc1ccc(-c2nnc(SCc3nc4ccccc4s3)o2)cc1 | 1.63% (inactive) | –

Row | SMILES | activity change, negative = growth inhibition | Potency
79 | Cc1ccc(C)c(-n2c(SCC(=O)O)nc3sc4c(c3c2=O)CCCC4)c1 | -16.6% (inactive) | –
80 | COCC(=O)N=Nc1c(O)[nH]c2ccccc12 | -18.6% (inactive) | –
81 | CC(=O)Nc1ccc(S(=O)(=O)Oc2ccc(Br)cc2C(=S)N2CCOCC2)cc1 | -11.6% (inactive) | –
82 | CCC(C)NC(=O)c1cc(Cl)ccc1OC (stereo unspecified) | -12.7% (inactive) | –
83 | CCCCCN1CC(O)=C(c2ccccc2)C1=N | -23.7% (inactive) | –
84 | Cc1ccc(Nc2nc(N)nc(CN3CCN(Cc4ccccc4)CC3)n2)cc1Cl | – | 16.4 µM (active)
85 | Cc1ccnc(NS(=O)(=O)c2ccc(NC(=O)c3ccc(S(=O)(=O)N4CCOCC4)cc3)cc2)n1 | -8.99% (inactive) | –
86 | CN(C)C(=O)CCc1ccc2c3c([nH]c2c1)[C@]1(C)[C@@H](C(=O)N2CCOCC2)C[C@H](CC(=O)NCCc2ccccn2)C(=O)N1CC3 | 6.99% (inactive) | –
87 | CN(CCO)C(=O)c1nc[nH]c1C(=O)N(C)Cc1ccccc1 | -22% (inactive) | –
88 | CC(C)n1cnc2c(Nc3cccc(Cl)c3)nc(N(CCO)CCCO)nc21 | – | 14.6 µM (active)
89 | O=C(CN1CCN(c2ccccn2)CC1)N1CCc2ccccc21 | 2.96% (inactive) | –
90 | O=C1/C(=C/c2ccc(F)cc2)SC(=S)N1CCCC(=O)N1CCCCC1CCO (stereo unspecified) | – | 25.9 µM (active)
91 | Cc1cccc(NC(=O)Nc2ccc(OCc3ccccc3)cc2)n1 | 3.3% (inactive) | –
92 | COc1ccc(Nc2cc(=O)n(-c3ccccc3)c3c2c(=O)n(C)c(=O)n3C)cc1 | -18.7% (inactive) | –
93 | CN1C(C(=O)NCC2CC2)CC2Cn3c(nc4ccccc43)C21 (stereo unspecified) | -5.86% (inactive) | –
94 | CC(=O)Nc1ccc(NC(=O)[C@@H](NC(=O)c2cccc(C)c2)C(C)C)cc1 | 6.18% (inactive) | –
95 | O=S(=O)(c1ccccc1)N(CC(O)CN1CCCCC1)c1ccccc1 (stereo unspecified) | -22.7% (inactive) | –
96 | CC(C)(C)NC(=O)C(=O)NN=C1CCCCCCC1 | 3.33% (inactive) | –
97 | O=C(NNC(=O)c1cc(-c2ccccc2Cl)nc2ccccc12)c1csc(N2CCOCC2)n1 | -11.1% (inactive) | –
98 | CCc1nnc(NS(=O)(=O)c2ccc(N=Cc3c(C)[nH]n(-c4ccc(C)cc4)c3=O)cc2)s1 | – | 11.2 µM (active)
99 | COCCNC(=O)COc1ccc(C)c(C)c1 | -9.12% (inactive) | –
100 | CC(C)(C)C(=O)N(Cc1ccccc1)c1ccccn1 | 0.288% (inactive) | –
101 | CC(=O)c1cccc(NC(=O)c2ccncc2)c1 | -20.5% (inactive) | –
